# Measured values taken from the supplement of paper PMC7866885, “A novel bicyclic 2,4-diaminopyrimidine inhibitor of Streptococcus suis dihydrofolate reductase” (PeerJ, 2021).
# ± gives the standard deviation.
# Test system: Streptococcus suis HE06
# Experiment: percent growth relative to DMSO control; higher = less growth inhibition
# Conditions: 10 µM; incubation time 18 h
# Experimental: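 CLSI broth microdilution: 5x10^4 CFU of Streptococcus suis (strain P1/7 or HE06) incubated with 10 µM Pathogen Box compound in cation-adjusted Mueller Hinton broth, 37 °C, 5% CO2, 18 h. Growth read as OD600 and expressed as percent of the DMSO-treated control (100%); mean ± SD of three independent experiments.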
row,SMILES,percent growth
1,COc1ccc(-c2cnc3ccc(NCc4ccc(S(N)(=O)=O)cc4)nn23)cn1,85.1 ± 6.3%
2,C[C@H]1c2cccc(O)c2C(=O)C2=C(O)[C@]3(O)C(=O)C(C(N)=O)=C(O)[C@@H](N(C)C)[C@@H]3[C@@H](O)[C@@H]21,10.4 ± 18%
3,Cc1cc(NCCc2ccccc2)nc(NC(=N)Nc2ccc(Cl)cc2)n1,148 ± 68%
4,O=C(NCc1nnc2n1CCCCC2)c1ccc(-c2ccc(F)cc2)o1,82.7 ± 15%
5,Clc1ccc(-n2cc(COc3ccnc4ccccc34)nn2)cc1,84.2 ± 6%
6,CS(=O)(=O)Cc1nc2ccccc2oc1=O,67.6 ± 7.5%
7,Cc1cc(NCC(C)C)c2n[nH]c(-c3ccccc3)c2n1,81.1 ± 5.3%
8,O=C(NCc1cc(Cl)cc(Cl)c1)c1c(C(F)(F)F)nc2ccccn12,84.6 ± 3.8%
9,Cc1ccc(NC(=O)CC2COc3ccccc3O2)cc1Cl (stereo not drawn),96.4 ± 1.4%
10,O=C(N[C@H](Cc1ccccc1)C(=O)Nc1ccccc1N1CCOCC1)c1cccs1,92.7 ± 9.4%
11,Cc1ccc2cc(C3NC(=O)c4ccccc4N3)c(Cl)nc2c1 (stereo not drawn),72.4 ± 16%
12,N=C(N)Nc1ccc(-c2ccc(-c3ccc(N=C(N)N)c(Cl)c3)o2)cc1Cl,27.7 ± 29%
13,Cc1cc(OCC(=O)NCc2ccccc2)c2cc(Br)ccc2n1,94.8 ± 9.9%
14,CC(c1cc(Cl)cc(Cl)c1)N(C)c1ncc2c(N)nc(N)nc2n1 (stereo not drawn),84.7 ± 21%
15,Cc1cc(Cl)ccc1NC(=O)CCc1ccc(S(=O)(=O)NCC(C)C)cc1,87.8 ± 9.9%
16,COc1ccc(OC)c(NCc2ccc3nc(N)nc(N)c3c2Cl)c1,4.05 ± 6.3%
17,CS(=O)(=O)c1ccc(C(=O)N(CC2CCCO2)c2nc3ccccc3s2)cc1[N+](=O)[O-] (stereo not drawn),91.7 ± 7.5%
18,c1ccc(-c2[nH]c3ccccc3c2C(c2ccccn2)N2CCCC2)cc1 (stereo not drawn),88.5 ± 4.3%
19,COCC(C)NC(=O)CSc1ncnc2sc(-c3ccccc3)cc12 (stereo not drawn),95.4 ± 33%

row,SMILES,percent growth
1,CCOc1ccc2cc(-c3nn(CC4CCN(C)CC4)c4ncnc(N)c34)ccc2c1,97 ± 13%
2,NCC(c1cccs1)S(=O)(=O)c1ccccc1 (stereo not drawn),111 ± 30%
3,CCCn1nnc(NC(=O)COc2ccc(C3CCCCC3)cc2)n1,115.2 ± 1%
4,CCOc1ccc2cc(-c3nn(C(C)(C)C)c(N)c3C(N)=O)cnc2c1,77.6 ± 17%
5,Cc1cc2nc(NC(=O)C(C)(C)C)nc(Cl)c2n1Cc1ccc(Cl)cc1,115 ± 19%
6,CC(C)(C)c1cc(C(=O)Nc2cccnc2)cc(C(=O)Nc2cccnc2)c1,80.6 ± 4.4%
7,COc1ccc(Cl)cc1NC(=O)CN(C)C(=O)c1cnn(-c2ccccc2)n1,79.4 ± 7.2%
8,CC(Oc1ccccc1)C(=O)Nc1nc(-c2ccccn2)cs1 (stereo not drawn),2.67 ± 2.8%
9,CCC(NC(=O)c1ccccc1NC(=O)c1ccc(C)cc1)C(=O)OC (stereo not drawn),92 ± 4.7%
10,O=C(c1cc2ccccc2o1)N1CCN(Cc2ccc3c(c2)OCO3)CC1,84.6 ± 20%
11,NC(CC(=O)c1ccc(Cl)cc1Cl)C(Cl)(Cl)Cl (stereo not drawn),58.8 ± 39%
12,Cc1ccc(S(=O)(=O)n2cc(-c3ccnc(N)c3)c3cc(Br)cnc32)cc1,95.2 ± 32%
13,O=C(NCCc1ccn(-c2ccccc2)n1)C1CCCCC1,97.3 ± 2.1%
14,CCCCc1ccc(NC(=O)Nc2ccc(O[C@H]3CCCC[C@@H]3N(C)c3ccccc3)c(F)c2)cc1,77.8 ± 26%
15,Nc1ncnc2c1c(-c1cnc3ccccc3c1)nn2CC1CCNCC1,94.9 ± 5.4%
16,Clc1ccc(CN2CCN(C3=NCCN3)CC2)cc1Cl,89 ± 2.1%
17,O=C1N(Cc2cc3ccccc3s2)CC2CN(Cc3ccccc3)CCN12 (stereo not drawn),82.2 ± 8%
18,Cc1cc(C(=O)Nc2ccc(-c3ccccc3)cc2)no1,103 ± 36%
19,Cc1nn2c(O)c3c(nc2c1-c1ccc(F)cc1)CCCC3,63.3 ± 22%
